Each structure is given as a SMILES string. Several values for one entry are separate records, joined by “and”; a condition that tells them apart may be missing. Identical values can stand only once. Activity calls are given as the source filed them. Rule for the calls: active = hit-call score of the fitted dose curve at least 0.9, where 1 is the maximum; inactive = score below 0.9.

The term AC50 denotes the concentration giving half of the maximal activity seen.

Read-out in the first experiment: KRT18 (gene 3875)
Put plainly: BSK_BF4T_Keratin818: BioMAP Diversity Plus: BF4T Assay for Keratin 818 Biomarker Activity (AID 2284266). The settings on record: primary human bronchial epithelial cells with fibroblasts. How it is done: BSK_BF4T is a cell-based, multiplexed-readout assay that uses bronchial epithelial cells and dermal fibroblasts, a human vascular primary cell, with measurements taken at 24 hours after chemical dosing in a microplate: 96-well plate.BSK_BF4T_Keratin818 is an assay component measured in the BSK_BF4T assay. It measures Keratin 8/18 antibody related to regulation of gene expression using ELISA technology.Data from the assay component BSK_BF4T_Keratin818 was analyzed at the endpoint, BSK_BF4T_Keratin818, in the positive analysis fitting direction relative to DMSO as the negative control and baseline of activity. Using a type of binding reporter, gain or loss-of-signal activity can be used to understand protein changes. To generalize the intended target to other relatable targets, this assay endpoint is annotated to the 'cell adhesion molecules' intended target family, where the subfamily is 'keratin'.
The levels of cell surface (or secreted, indicated by the prefix "s") biomarker endpoints were measured by ELISA. Overt cytotoxicity to cells in confluent adherent cultures (all systems other than the BT system) was assessed by measuring total protein levels using sulforhodamine B (SRB) staining in parallel cultures at the time of biomarker measurements, indicated as SRB endpoints. For proliferation assays for adherent cell types, individual cell types are cultured at sub-confluence and relative cell numbers quantified by SRB staining at time points optimized for each system (48 h: 3C and CASM3C systems; 72 h: BT and HDF3CGF systems; 96 h: SAg system). SRB was performed by staining cells with 0.1% SRB after fixation with 10% TCA and reading wells at 560 nm.Viability and proliferation of PBMC (T cells) was quantified by Alamar Blue reduction for the SAg and BT systems. […] Then, Alamar Blue (20 uL/well) (Invitrogen, Cat DAL1100) was added for 6 h, and the plates were read with a fluorescence microplate reader at 546/580 nm (excitation/emission). […] Plates were read after 6 h.
Consider `O=C(O)CCC(F)(C(F)(F)F)C(F)(F)F`, for which the result was inactive. On the same count and under the same terms, the result for `O=C(O)C(F)(F)C(F)(F)C(F)(F)C(F)(F)C(F)(F)C(F)(F)F` reads “inactive”.

On to `O=C(O)C(F)(F)C(F)(F)C(F)(F)C(F)(F)C(F)(F)C(F)(F)C(F)(F)C(F)(F)C(F)(F)C(F)(F)F`, for which the AC50 was 5.05 µM (active) and 5.17 µM (active).

Read-out in the next experiment: not listed separately
The experiment can be described thus: BSK_MyoF_SRB: Viability Assessment in the BioMAP Diversity Plus: MyoF Assay (AID 2284267).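 Note: total protein by SRB absorbance in parallel cultures as cytotoxicity measure; cells assessed 24 h after compound addition.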 The settings on record: primary human lung fibroblasts. Put shortly: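 Human lung fibroblasts dosed with chemical and assessed 24 h later for overt cytotoxicity in parallel cultures. Total protein quantified by sulforhodamine B staining (0.1% SRB after 10% TCA fixation), read at 560 nm, analysed in positive direction versus DMSO baseline.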
For the compound `O=[N+]([O-])c1ccc2c3c(cccc13)CC2`, the outcome was inactive. Still for that read-out and setting: the result for `O=C(O)CCC(F)(C(F)(F)F)C(F)(F)F` reads “inactive”. Consider `O=C(O)C(F)(F)C(F)(F)C(F)(F)C(F)(F)C(F)(F)C(F)(F)F`, for which the outcome was inactive. The same measure, in the same setting: the result for `CCOP(=S)(OCC)SCCS(=O)(=O)CC` reads “inactive”.

As for `BrCCBr`, the outcome was inactive.

With `CCSC(C)CC1CC(=O)C(C(CC)=NOC/C=C/Cl)=C(O)C1` (stereo unspecified), the result was inactive. Regarding `ClC(Cl)=C(Cl)C(Cl)=C(Cl)Cl`, the outcome was inactive. The same measure, in the same setting: the result for `COP(=S)(OC)Oc1ccc(S(=O)(=O)N(C)C)cc1` reads “inactive”; that for `Nc1ncc([N+](=O)[O-])s1`, “inactive”. As to `C(=NC1CCCCC1)=NC1CCCCC1`, the AC50 is 7.2 µM (active). For `COC(=O)c1sccc1S(=O)(=O)NC(=O)Nc1nc(C)nc(OC)n1`, the result was inactive. The same measure, in the same setting: the result for `CC(C)CCCCCCOC(=O)c1ccccc1C(=O)OCCCCCCC(C)C` reads “inactive”.

Regarding `COP(=S)(OC)Oc1cc(Cl)c(Cl)cc1Cl`, the result was inactive.

In the case of `NC(=S)Nc1ccccc1`, the result was inactive.

Take `Nc1ccc(-c2ccc(N)c(Cl)c2)cc1Cl`: the AC50 is 24.9 µM (active). Consider `CCNc1nc(NC(C)(C)C)nc(SC)n1`, for which the result was inactive.

Regarding `CCCCCCCCC(=O)NCc1ccc(O)c(OC)c1`, the result was inactive. Same read-out and setting: the result for `COC[C@H](C)N(C(=O)CCl)c1c(C)csc1C` reads “inactive”.

The record behind these values is PubChem BioAssay (EPA / NIEHS).
